PRMT1 inh = PRMT1 methyltransferase inhibitors, primary screen, biochemical, fluorescence polarization | inhibition, % at 2.79 µM | Protein arginine N-methyltransferase 1 (Homo sapiens), Q99873 | recombinant PRMT1, activity-based probe fluorescence polarization | AID 652257, 2013 | 370,000 compounds, 1.3% hits;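 active = inhibition above about 21% made by adding two undisclosed values, limit read from the data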
ABHD5-PLIN5 inh = ABHD5-PLIN5 interaction inhibitors, primary screen, cell lysate, split luciferase complementation, luminescence; Perilipin-5 (Homo sapiens) + 1-acylglycerol-3-phosphate O-acyltransferase ABHD5 (Homo …; Split G. princeps luciferase complementation, 4 h; inhibition, % at 4 µM; 360,000 compounds, 0.78% hits; AID 602281, 2012;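 active = inhibition above the mean inhibition across every tested compound plus 3 SD, cut at about 22% in these data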;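 note: 0% = DMSO only wells and the 100% control is not disclosed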
UHRF1 MBD2 ctr = UHRF1 methylated DNA binding inhibitors, primary screen, counter-screen for MBD2 inhibitor project, biochemical, TR-FRET, human UHRF1, single concentration. E3 ubiquitin-protein ligase UHRF1 (Homo sapiens), Q96T88. inhibition, % at 4.4 µM. UHRF1 binding to methylated oligo. 370,000 compounds, 0.75% hits; in the data active = inhibition above about 21%;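 note: UHRF1 SRA domain binding a hemimethylated CpG hairpin DNA probe; 0% = median of test compound wells and 100% = reference inhibitor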
MBD2 inh = inhibitors of MBD2 binding to methylated DNA, primary screen, biochemical, TR-FRET, DNA-binding domain, human | 370,000 compounds, 0.31% hits | Methyl-CpG-binding domain protein 2 (Homo sapiens), Q9UBB5 | MBD2 binding to methylated oligonucleotide | inhibition, % at 4.4 µM; in the data active = inhibition above about 13%
Target sequence (Q9UBB5 whole entry, looked up, the tested form may be a part): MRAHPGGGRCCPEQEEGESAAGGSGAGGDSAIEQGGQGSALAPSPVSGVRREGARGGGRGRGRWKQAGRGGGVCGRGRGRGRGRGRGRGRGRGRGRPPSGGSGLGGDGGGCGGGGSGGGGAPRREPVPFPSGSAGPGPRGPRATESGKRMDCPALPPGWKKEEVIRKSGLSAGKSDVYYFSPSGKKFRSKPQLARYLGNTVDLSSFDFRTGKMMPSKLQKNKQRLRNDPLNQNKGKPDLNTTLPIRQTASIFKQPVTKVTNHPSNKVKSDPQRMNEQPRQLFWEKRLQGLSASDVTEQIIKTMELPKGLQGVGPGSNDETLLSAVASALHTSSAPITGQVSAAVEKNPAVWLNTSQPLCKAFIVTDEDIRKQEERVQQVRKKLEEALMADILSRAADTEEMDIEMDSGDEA
LEDGF integ inh = blockers of LEDGF/p75-dependent integrase strand transfer – biochemical, TR-FRET, high throughput, primary screen | 370,000 compounds, 0.64% hits | HIV-1 integrase (with human LEDGF/p75) | AID 743269, 2014 | inhibition, % at 3.7 µM | TR-FRET IN-LEDGF/p75 DNA integration, Eu/Cy5;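 active = inhibition above the screen-wide mean plus 3 SD, cut at about 13% in these data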;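 note: signal is the Cy5 over europium emission ratio at 671 and 618 nm; 0% = plate median of compound wells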
rCAG RNA binder = binders of r(CAG) RNA repeats, primary screen, biochemical, fluorescence; r(CAG) RNA repeat, TO-PRO-1 dye displacement fluorescence; inhibition, % at 3 µM; 370,000 compounds, 1.3% hits; AID 651821, 2012;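 active = inhibition above the plate cutoff, the mean of all test compounds on that plate plus 3 SD, cut at about 35% in these data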;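 note: 0% = DMSO alone and 100% = 100 µM mitoxantrone as full dye displacement; higher means more dye released from RNA so lower well fluorescence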
PRMT1 confirm = PRMT1 methyltransferase inhibitors, confirmation, biochemical, fluorescence polarization, triplicate | recombinant His-PRMT1, activity-based probe fluorescence polarization | shares compounds with PRMT1 inh | inhibition, % at 2.79 µM | 3,300 compounds, 42% hits;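 active = mean inhibition across replicates above the hit cutoff derived for the earlier primary screen, cut at about 22% in these data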
Starred values were filed as active, the others as inactive. Rows were chosen to be rich in hits. Some 4.1% of all compounds tested hit in one or more screens of this group.

Results for CN(NC(=S)Nc1ccc(OC(F)F)cc1)C(=S)Nc1ccc(OC(F)F)cc1 ?
PRMT1 inh: 44*; ABHD5-PLIN5 inh: -8; UHRF1 MBD2 ctr: 3; MBD2 inh: 11; LEDGF integ inh: -4; rCAG RNA binder: 4; PRMT1 confirm: -2

What do the screens show for `O=C1C=CC(=Nc2ccc(F)cc2)O1`?
PRMT1 inh: 50*; ABHD5-PLIN5 inh: 11; UHRF1 MBD2 ctr: -2; MBD2 inh: 0; LEDGF integ inh: 3; rCAG RNA binder: 3; PRMT1 confirm: 79*

What do the screens show for `O=C(c1ccc(Cl)cc1)N1CCC(Oc2cccnc2)CC1`?
PRMT1 inh: -4; UHRF1 MBD2 ctr: 5; MBD2 inh: 4; LEDGF integ inh: -1; rCAG RNA binder: 0

How did CCOC(=O)N1C(=O)C[C@](Sc2ccc(OC)cc2)(C(=O)N2CCN(C(C)=O)CC2)[C@H]1c1ccc(OC)cc1 do in these assays?
PRMT1 inh: 54*; UHRF1 MBD2 ctr: 1; MBD2 inh: 2; LEDGF integ inh: -3; rCAG RNA binder: 3; PRMT1 confirm: 46*

Results for CCN(CCNC(=O)c1ccc(C#N)cc1)c1cccc(C)c1 ?
ABHD5-PLIN5 inh: 4

How did CC1CC(C)CN(C(=O)COC(=O)c2cccc(S(=O)(=O)N(C)c3ccccc3)c2)C1 (centres undefined) do in these assays?
PRMT1 inh: 4; ABHD5-PLIN5 inh: 3; UHRF1 MBD2 ctr: 0; MBD2 inh: 5; LEDGF integ inh: 1; rCAG RNA binder: -4

How did COc1ccc(-n2c(COc3ccccc3)nnc2SCC(=O)Nc2ccccc2-c2ccccc2)cc1 do in these assays?
PRMT1 inh: -1; UHRF1 MBD2 ctr: -1; MBD2 inh: -9; LEDGF integ inh: 2; rCAG RNA binder: 6

How did CC(=O)CC[C@H]1CC[C@]2(CCCN(C(=O)c3ccccc3)C2)O1 do in these assays?
PRMT1 inh: 0; UHRF1 MBD2 ctr: -2; MBD2 inh: 1; LEDGF integ inh: 2; rCAG RNA binder: -1

How did O=C(Nc1ccc(N2C(=O)[C@@H]3[C@H](C2=O)[C@@H]2C=C[C@H]3C2)c(Cl)c1)c1ccccn1 do in these assays?
PRMT1 inh: -2; UHRF1 MBD2 ctr: 1; MBD2 inh: -7; LEDGF integ inh: 1

Results for CC(=Nc1ccc(Br)cc1)c1sc2ccccc2c1O ?
PRMT1 inh: 28*; ABHD5-PLIN5 inh: 1; UHRF1 MBD2 ctr: 0; MBD2 inh: 0; LEDGF integ inh: 6; rCAG RNA binder: 0; PRMT1 confirm: 11

How did C=CCCC(=O)N1C[C@H]2CON(C)[C@H]2C[C@H]1c1ccccc1Br do in these assays?
PRMT1 inh: 2; ABHD5-PLIN5 inh: 6; UHRF1 MBD2 ctr: 1; MBD2 inh: 2; LEDGF integ inh: -1; rCAG RNA binder: 0

What do the screens show for `COC(=O)[C@]12C[C@H](CC(=O)NCCCCc3ccccc3)C(=O)N(Cc3ccccc3)C1=C[C@H](COCc1ccccc1)O[C@@H]2C`?
PRMT1 inh: 5; UHRF1 MBD2 ctr: 1; MBD2 inh: -3; LEDGF integ inh: -4; rCAG RNA binder: 9

What do the screens show for `CCOC(=O)[C@@]12CCCC3=C1N(CCC3)C(=O)[C@H]2CC(=O)N1CCCC1`?
PRMT1 inh: -2; UHRF1 MBD2 ctr: -2; MBD2 inh: 0; LEDGF integ inh: 0; rCAG RNA binder: -2

How did Cc1ccc(/C=C2/C(=O)ON=C2c2ccccc2)o1 do in these assays?
PRMT1 inh: 25*; ABHD5-PLIN5 inh: 11; UHRF1 MBD2 ctr: -1; MBD2 inh: -1; LEDGF integ inh: 3; rCAG RNA binder: 39*; PRMT1 confirm: 33*

Results for Cc1c(O)nc(SCC(=O)Nc2cccc(C(F)(F)F)c2)n(-c2ccccc2)c1=O ?
PRMT1 inh: 95*; ABHD5-PLIN5 inh: -6; UHRF1 MBD2 ctr: 4; MBD2 inh: -1; LEDGF integ inh: 1; rCAG RNA binder: 16; PRMT1 confirm: 75*

What do the screens show for `CC1=C(c2ccccc2)[N+](=O)C2(CCCC2)N1[O-]`?
PRMT1 inh: 2; ABHD5-PLIN5 inh: 1; UHRF1 MBD2 ctr: 1; MBD2 inh: 2; LEDGF integ inh: 1; rCAG RNA binder: -2

Results for O=C(NCC(F)(F)F)c1ccc(S(=O)(=O)N2CCN(C(=O)C3CCCO3)CC2)cc1 (centres undefined) ?
PRMT1 inh: 70*; ABHD5-PLIN5 inh: -4; UHRF1 MBD2 ctr: -1; MBD2 inh: 3; LEDGF integ inh: -2; rCAG RNA binder: -1; PRMT1 confirm: 1

Results for COc1ccc2c(c1)CSC(c1ccccc1)C2=O (centres undefined) ?
PRMT1 inh: 53*; ABHD5-PLIN5 inh: -13; UHRF1 MBD2 ctr: -2; MBD2 inh: 7; LEDGF integ inh: 11; rCAG RNA binder: 12; PRMT1 confirm: 30*

Results for COc1ccccc1NS(=O)(=O)c1cccc(C(=O)N/N=C/c2ccc(OCC(=O)O)cc2)c1 ?
PRMT1 inh: -5; ABHD5-PLIN5 inh: 2; UHRF1 MBD2 ctr: -2; MBD2 inh: -3; LEDGF integ inh: 0; rCAG RNA binder: 15

How did COC(=O)[C@H]1C[C@@]2(C)c3ccccc3N(C(=O)OC(C)(C)C)[C@H]2N1C(=O)OC(C)(C)C do in these assays?
PRMT1 inh: -1; UHRF1 MBD2 ctr: 1; MBD2 inh: 1; LEDGF integ inh: 2; rCAG RNA binder: -2

How did Cc1cc(NC(=O)CCc2ccccc2)c([N+](=O)[O-])cc1C do in these assays?
PRMT1 inh: -1; ABHD5-PLIN5 inh: -1; UHRF1 MBD2 ctr: 0; MBD2 inh: 4; LEDGF integ inh: -3; rCAG RNA binder: -1

How did O=C(NCc1ccc(Cl)cc1)c1ccc(Cn2cc(C(F)(F)F)ccc2=O)cc1 do in these assays?
PRMT1 inh: 72*; ABHD5-PLIN5 inh: -15; UHRF1 MBD2 ctr: -7; MBD2 inh: 0; LEDGF integ inh: -1; rCAG RNA binder: -313; PRMT1 confirm: 64*

How did O=C(/C=C/c1ccco1)NCc1ccc(F)cc1 do in these assays?
PRMT1 inh: 38*; ABHD5-PLIN5 inh: 17; UHRF1 MBD2 ctr: 3; MBD2 inh: 7; LEDGF integ inh: 4; rCAG RNA binder: 9; PRMT1 confirm: 15

What do the screens show for `COC(=O)c1nn(-c2ccc(OC)cc2)c(=O)c2c(N)sc(C)c12`?
PRMT1 inh: 25*; ABHD5-PLIN5 inh: -11; UHRF1 MBD2 ctr: 0; MBD2 inh: 0; LEDGF integ inh: 2; rCAG RNA binder: 8; PRMT1 confirm: 0
